Active and inactive are the calls of the source. Calls follow the shape of the dose curve; as a rule, active = well fitted curve in the direction sought with a large enough effect; inconclusive = small, poorly fitted or top-dose-only effect, or another doubt; inactive = no such curve, though single readings can be large or run the other way.
assay: qHTS screen for inhibitors of ELG1-dependent DNA repair in human embryonic kidney (HEK293T) cells expressing luciferase-tagged ELG1: 5FU Viability Assay for probe SAR; details: HEK293T ELG1-luc, CellTiter-Glo viability, 16 h; series mostly up to 46.1 µM
Source text: Cancer cells divide rapidly compared to normal cells in the body. During cell division, cancer cells need to duplicate their genome by DNA replication. The failure of genome duplication leads to cancer cells' death. Therefore, inhibitors of DNA replication could specifically kill cancer cells. Based on this concept, many chemotherapeutic agents were developed and have been used to treat cancer patients. However, there are a limited number of agents available in the clinical setting, and some of those that do exist have low efficacy and severe side effects. Therefore, if we can find the compounds that effectively block DNA replication either by directly damaging DNA or by inhibiting other cellular mechanisms, the options for cancer treatment will be broadened. With this in mind, we developed a quantitative high-throughput ELG1-luciferase reporter gene assay. Small molecules that specifically block ELG1 function in response to DNA damage can be identified by monitoring the suppression of luciferase activity. Since ELG1 defines a pathway for repairing DNA damage, agents blocking ELG1 function can be used to sensitize cancer cells to chemotherapeutic agents whose mechanism of action involves the induction of DNA damage. Cytotoxicity of the active compounds in the ELG1 qHTS assay (AID 493107) was assessed using the CellTiter-Glo Luminescent Cell Viability Assay kit (Promega, USA). CellTiter-Glo measures the intracellular ATP present in metabolically active cells using Ultra-Glo as the luciferase to detect ATP levels. In brief, the luciferase in the buffer catalyzes the oxidation of luciferin to oxyluciferin and light which is dependent on ATP. […] DMSO and wells with media alone were used as positive and negative controls, respectively. Inactivity to this assay is the desirable outcome. NIH Molecular Libraries Probe Production Network [MLPCN] NIH Chemical Genomics Center [NCGC] MLPCN Grant: R03 MH092164 Assay Provider: Kyungjae Myung, NHGRI, NIH
ELG1-luc HEK293T cells will be seeded in 1536-well plates at a density of 2,000 cells/well. Approximately 5 hours after plating, compounds will be added to the plate by pin tool transfer and 5-fluorouridine will be added by FRD dispenser (final concentration of 5-fluorouridine =10 µM). 16 hours following the addition of the compounds, cell viability will be measured using CellTiter Glo.

Row | Compound | outcome
1 | COc1cc(-c2nc(Nc3ccc(F)c(F)c3)c3ccccc3n2)ccn1 | inactive
2 | Fc1ccc(Nc2cc(-c3ccccc3)nc(-c3ccncc3)n2)cc1F | inactive
3 | Cc1cc(-c2nc(Nc3ccc(F)c(F)c3)c3ccccc3n2)cc(C)n1 | inactive
4 | O=[N+]([O-])c1ccc(-c2nc(Nc3ccc(F)c(F)c3)c3ccccc3n2)cc1 | inactive
5 | Fc1cc(Nc2nc(-c3ccncc3)nc3ccccc23)ccc1-c1cncnc1 | inactive
6 | Oc1ccc(Nc2nc(-c3ccncc3)nc3ccccc23)cc1F | inactive
7 | Fc1cc(Nc2nc(-c3ccncc3)nc3ccccc23)ccc1-c1ccnc(C(F)(F)F)c1 | inactive
8 | COc1cc(-c2nc(Nc3ccc(F)c(F)c3)c3ccccc3n2)c(F)cn1 | inactive
9 | COc1cnccc1-c1nc(Nc2ccc(F)c(F)c2)c2ccccc2n1 | inactive
10 | Cc1ccc(Nc2nc(-c3ccncc3)nc3ccccc23)cc1F | inactive
11 | COc1nccc(-c2nc(Nc3ccc(F)c(F)c3)c3ccccc3n2)c1OC | inactive
12 | CCOC(=O)c1ccc2c(c1)c(C(C)=O)c(C)n2-c1ccc(OC)cc1 | inactive
13 | O=c1cc(-c2nc(Nc3ccc(F)c(F)c3)c3ccccc3n2)cc[nH]1 | inactive
14 | Cc1cnccc1-c1nc(Nc2ccc(F)c(F)c2)c2ccccc2n1 | inactive
15 | Fc1ccc(-c2nc(-c3ccncc3)nc3ccccc23)cc1F | inactive
16 | Fc1cc(Nc2nc(-c3ccncc3)nc3ccccc23)ccc1-c1cccc(OC(F)F)c1 | inactive
17 | Fc1cc(Nc2nc(-c3ccncc3)nc3ccccc23)ccc1-c1cccc(OC(F)(F)F)c1 | inactive
18 | Fc1cc(Nc2nc(-c3ccncc3)nc3ccccc23)ccc1N1CCCCC1 | inactive
19 | Fc1cccc(-c2ccc(Nc3nc(-c4ccncc4)nc4ccccc34)cc2F)c1 | inactive
20 | Fc1ccc(Nc2nc(-c3ccncc3Cl)nc3ccccc23)cc1F | inactive
21 | c1ccc2c(Nc3ccn[nH]3)nc(-c3ccncc3)nc2c1 | inactive
22 | CSc1ccccc1-c1ccc(Nc2nc(-c3ccncc3)nc3ccccc23)cc1F | inactive
23 | Fc1cc(Nc2nc(-c3ccncc3)nc3ccccc23)ccc1-c1cn[nH]c1 | inactive
